Hits are enriched below; roughly 2.2% of the tested compounds scored in any of these assays.
LGR2 inh – blocks bursicon-induced cAMP signaling via Drosophila LGR2; HEK293 LGR2, CRE-luciferase, bursicon-stimulated, 4 h; inhibition, % at 9.99 µM; 0.35% of 380,000 active;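 active = drop in luminescence signal, shown as inhibition above about 50% in the replicate tests, limit read from the data, passing the limit was not always enough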;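 also: agonist challenge used bursicon conditioned medium at about half maximal strength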
TROY NFkB inh – TROY signaling inhibition | Q293 LMP1-TROYcd NF-kB luciferase reporter, 4 h | inhibition, % at 10 µM | 0.98% of 360,000 active;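 active = compounds whose plate-normalised and pattern-corrected inhibition of the luciferase reporter signal at the single screening dose is 50% or more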
HSP90 inh – HSP90 refolding inhibition in rabbit reticulocyte lysate; luciferase refolding luminescence, 3 h; 0.91% of 290,000 active; inhibition, % at 5.6 µM;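 active = inhibition above the screen-wide mean plus 3 SD, computed separately per campaign, cut at about 16% in these data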;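 also: 0% = DMSO wells and 100% = 60 µM geldanamycin wells; inhibitors lower the luminescence because luciferase stays unfolded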
TWEAK Fn14 block – TWEAK-Fn14 signaling inhibition; TWEAK-stimulated Fn14 reporter cells, luciferase luminescence, 8 h; inhibition, % at 10 µM; 2% of 360,000 active; in the data active = inhibition above about 50%
Numbers without * were called inactive; nt = no result shown.

SMILES	LGR2 inh	TROY NFkB inh	HSP90 inh	TWEAK Fn14 block
CC(C)CC1NC(=O)N(Cc2nc3ccccc3s2)C1=O (stereo not drawn)	-37.3	-0.2	1.4	72.3*
CO[C@H]1CN(C)C(=O)c2cc(NC(=O)Nc3cc(F)ccc3F)ccc2OC[C@@H](C)N(C(=O)c2cnccn2)C[C@H]1C	-2.5	nt	nt	nt
COc1ccccc1-c1cnc2c(c1)C(=O)N([C@H](C)CO)C[C@@H](C)[C@@H](CN(C)C(=O)c1cccnc1)O2	-1.1	nt	nt	nt
O=P(CCCCCCCCCP(=O)(c1ccccc1)c1ccccc1)(c1ccccc1)c1ccccc1	nt	55.0*	6.4	48.1
CCOc1ccccc1-c1c2cc(O)c(=O)cc-2oc2cc(O)c(O)cc12	nt	22.5	0.3	74.3*
O=C(NC(NCc1cccnc1)C(Cl)(Cl)Cl)c1cccc2ccccc12 (stereo not drawn)	-9.1	-7.3	-2.6	65.4*
COc1ccc(N=C(NN)c2ccc3ccccc3n2)cc1	nt	91.5*	15.7	100.9*
CC(=O)CC1c2cc(F)ccc2C=C(c2ccsc2)N1c1ccc(C#CC2(O)CCCCC2)cc1 (stereo not drawn)	-22.8	-13.0	nt	56.5*
N=c1c(C(=O)NCc2ccc(F)cc2)cc2c(=O)n3ccccc3nc2n1Cc1ccco1	nt	58.5*	1.9	95.1*
Fc1ccc(-c2nc(-c3cccs3)no2)cc1	-86.8	-63.1	0.3	-14.0
Cc1ccccc1C1CCCN(C(=O)c2cc(COc3c(F)cccc3F)on2)C1 (stereo not drawn)	-3.3	0.5	2.8	85.2*
Cc1cc(C)c(C)c(S(=O)(=O)N2CCN(c3ncnc4ccccc34)CC2)c1C	78.8*	58.2*	nt	92.8*
Cc1ccc(C(=O)C2C(=O)C3CCC2C3)cc1 (stereo not drawn)	63.4*	-18.8	nt	63.4*
CC1CCN(S(=O)(=O)c2ccc(NC(=O)c3ccncc3)cc2)CC1	4.6	20.2	0.8	1.8
S=c1sc2c(Cl)ncnc2n1-c1ccccc1	104.0*	29.9	-2.7	42.8
O=C(c1ccc2ccccc2c1)c1cccc(F)c1C(=O)O	-12.3	-13.0	nt	-3.9
Cc1ccc(NC(=O)CN(C)CC(=O)Nc2cccc(F)c2)cc1S(=O)(=O)N1CCCCCC1	31.8	50.4*	-2.1	50.3*
CO[C@@H]1CN(C)C(=O)c2ccc(NC(=O)c3cnccn3)cc2OC[C@H](C)N(CC2CC2)C[C@@H]1C	20.3	nt	nt	nt
COc1ccc(CN2[C@@H](CO)[C@@H]3c4ccccc4N(C(=O)CC(F)(F)F)C[C@@H]32)cc1	1.1	nt	nt	nt
O=C1C(=Cc2ccc(F)cc2)CCc2ccccc21	-12.8	26.7	nt	70.1*
Cn1cc(CNCc2cnc3ccccn23)c(-c2ccc(Oc3ccccc3)cc2)n1	-18.3	30.9	0.4	22.4
C[C@@H]1CN([C@H](C)CO)C(=O)c2cccc(NC(=O)Nc3ccc4c(c3)OCO4)c2O[C@H]1CN(C)Cc1ccc(Cl)c(Cl)c1	6.7	nt	nt	nt
C=C(C(=O)c1ccccc1)C(C)CC(=O)c1ccccc1 (stereo not drawn)	10.9	-19.1	1.4	63.2*
CC(C)(C)c1ccc(C(=O)Nc2ccccc2NC(=O)c2ccco2)cc1	nt	nt	-1.7	96.5*
Cc1ccnc(NC(=O)c2cccc(OC(F)F)c2)n1	-4.7	-23.1	-3.7	-13.1
SMILES	LGR2 inh	TROY NFkB inh	HSP90 inh	TWEAK Fn14 block
CC(C)(C)OC(=O)N1CCCC1C(=O)NCCc1ccccc1 (stereo not drawn)	nt	nt	-1.4	79.3*
CO[C@@H]1CN(C)C(=O)c2cc(NC(=O)c3cnccn3)ccc2OC[C@@H](C)N(CCC(F)(F)F)C[C@H]1C	-0.4	nt	nt	nt
CCCNC(=O)N1CC2(CCN(S(=O)(=O)c3ccc(OC)cc3)CC2)c2c(n(C)c3cc(OC)ccc23)[C@@H]1CO	6.5	nt	nt	nt
O=C(Nc1cc(Cl)cc(Cl)c1)c1cccc(OC(F)F)c1	-2.3	39.0	0.2	59.5*
C[C@@H]1CCCCO[C@H](CN(C)Cc2ccc(C(F)(F)F)cc2)[C@H](C)CN([C@H](C)CO)C(=O)c2cc(NS(C)(=O)=O)ccc2O1	1.0	nt	nt	nt
Cc1ccc(CONC(=O)c2ccccc2)cc1	-24.9	-48.4	14.5	10.4
COc1cc(Nc2ccn3nc(-c4ccccc4Cl)cc3n2)cc(OC)c1OC	-49.4	-6.7	nt	60.5*
O=C1c2ccc(Oc3cccc([N+](=O)[O-])c3)cc2C(=O)N1c1ccccn1	nt	28.4	1.4	16.8
O=C(O)CCC(=O)NNC(=O)COc1ccc(Cl)cc1Cl	-10.8	-6.7	-0.2	-18.9
CC(=O)NCCc1ccc(C(=O)COC(=O)c2ccco2)cc1	39.2	9.2	nt	56.3*
CCOc1ccc(/C=C/c2c([N+](=O)[O-])c(=O)n(C)c(=O)n2C)cc1	17.6	10.4	5.7	21.0
COc1ccc(N2CCN(C(=O)c3cc(-c4ccc(F)cc4)[nH]c3C)CC2)cc1	-15.0	6.8	-3.8	49.9
CC(C)n1c(SCC(=O)N2c3ccccc3Sc3ccccc32)nc2c1c(=O)n(C)c(=O)n2C	-6.8	11.5	-4.5	-15.6
O=C(Nc1cccc(C(F)(F)F)c1)Oc1ccc(Cl)c2cccnc12	6.0	47.9	-0.2	74.0*
CCn1c(SCC(=O)Nc2nc3ccccc3s2)nnc1-c1ccc(Br)cc1	nt	0.9	-1.6	65.8*
COc1ccc2c3c([nH]c2c1)[C@H](CO)N(C(=O)C1CC1)CC31CN(C(=O)NC(C)C)C1	-11.4	nt	nt	nt
O=c1cc(-c2ccccc2)oc2ccc3ccccc3c12	101.2*	74.7*	nt	93.2*
C=CCN1C(=O)/C(=C\c2ccc(Cl)cc2)N=C1SCC(=O)NCCC	-1.7	-15.6	-0.9	-16.5
CO[C@@H]1CN(C)C(=O)c2ccc(NC(=O)C3CCCCC3)cc2OC[C@H](C)N(Cc2nccs2)C[C@H]1C	-3.8	nt	nt	nt
COc1ccc2c3c([nH]c2c1)[C@@H](CO)N(C(=O)Nc1ccccc1F)CC31CCN(C(=O)c2ccccc2F)CC1	7.1	nt	nt	nt
O=C(Nc1ccccn1)c1ccc2c(=O)n3c(nc2c1)CCCCC3	13.2	12.8	nt	56.1*
CO[C@H]1CN(C)C(=O)c2ccc(NC(=O)c3cnccn3)cc2OC[C@@H](C)N(C(=O)C2CC2)C[C@H]1C	16.7	nt	nt	nt
Cc1cccc(NC(=O)CNC(=O)CSc2ncccn2)c1C	-8.5	-18.8	nt	-7.1
CC(C)(C)c1ccc(C(=O)CC(=O)c2cc(Cl)ccc2O)cc1	nt	-37.1	-0.6	-5.7
CC(=C\c1ccccc1)/C=C1/SC(=S)N(CCC(=O)O)C1=O	-11.1	8.8	4.5	54.5*
O=C(Cc1cccnc1)N[C@@H]1CC[C@@H](CCn2cc(-c3ccccc3F)nn2)O[C@H]1CO	-0.3	nt	nt	nt
O=C(NCc1cc(Br)cc(Br)c1OC(=O)c1ccccc1[N+](=O)[O-])c1ccccc1	27.8	34.0	0.8	55.1*
FC(F)(F)c1cnc(NNC(=S)Nc2ccccc2Cl)c(Cl)c1	36.0	59.4*	4.8	50.8*
CC(C)C1Nc2c(O)cc(Cl)c([N+](=O)[O-])c2C2C=CCC21 (stereo not drawn)	12.6	58.1*	-3.2	26.7

Screening data from PubChem BioAssay.
